About 37,000 (12%) of roughly 300,000 compounds were called active. The sample holds actives, similar compounds and a random draw of the others, so the mix is not that of the screen. Cut-off read from the data, not from the text of the source: active = max response mostly above about 13% (no sharp cut-off); inactive = mostly below about 14%.

This test is described as follows: Cycloheximide Counterscreen for Small Molecule Inhibitors of Shiga Toxin. Note: read at 38.3 µM for the half of the compounds with a filed dose; 0% is about no effect. The conditions noted are these: cell reporter, cycloheximide protein synthesis inhibition counterscreen; hits give high values. On the technique in general: The purpose of a counterscreen is to sort out artefacts and off-target activity.
Consider `COc1ccc(-c2cc3ccc(OCc4nn[nH]n4)cc3oc2=O)cc1`, for which the max response is 2.53% (inactive).

Consider `c1ccc(C(c2ccccc2)N2CCN(Cc3nnnn3C3CCCCC3)CC2)cc1`, for which the max response was -1.95% (inactive). As for `CC(=O)NCC(=O)N1CCC(n2nccc2NC(=O)CCCc2ccccc2)CC1`, the max response is 26.3% (active). The same measure for `CCn1c(SCC(=O)c2ccc3ccccc3c2)nnc1-c1cccs1`: -2.54% (inactive). As for `N#Cc1ccc(N2Cc3ccccc3/C2=N/C(=O)Nc2ccc(Cl)cc2)cc1`, the max response was 15% (inactive).

Regarding `CN(C)S(=O)(=O)c1cccc(NC(=O)Cc2ccsc2)c1`, the max response was -3.01% (inactive). On to `COc1cccc(N(C(=O)C2COc3ccccc3O2)C(C(=O)NC2CCCCC2)c2ccc(O)cc2)c1` (centres undefined), for which the max response is 8.69% (inactive). The same measure for `CC(=O)NCCC(=O)Nc1nc(C)c(Cc2ccc3c(c2)OCO3)s1`: 11.6% (inactive); for `O=C(Nc1ccc(F)cc1)c1cccnc1N1CCOCC1`: -3.65% (inactive); for `CCC(=O)Nc1ccc(C(=O)Nc2cccc(OC)c2)cc1`: 37.4% (active).

On to `Cc1nc2cc3c(cc2s1)OCO3`, for which the max response is -2.58% (inactive). Turning to `Cc1nn2cc(-c3ccc(Cl)cc3)cnc2c1Br`, the max response is 23.7% (active). On to `COCc1cc(=O)[nH]c(-c2ccc(C(F)(F)F)cc2)n1`, for which the max response is -0.991% (inactive). For the compound `Cc1ccc(C(C)(C)C)c(OCCCCN2CCCC2)c1`, the max response is -1.44% (inactive). For `CCc1cc2c(=O)n(-c3ccccc3)c(SCC(=O)O)nc2s1` the value was -0.568% (inactive). On to `CCCCC(CCC(=O)Nc1ccc(C(=O)OCC)cc1)C(=O)O` (centres undefined), for which the max response is 0.691% (inactive). Turning to `COc1ccc(CN(Cc2ccco2)S(=O)(=O)c2ccc(S(=O)(=O)N3CCCC3)cc2)cc1`, the max response was -2.84% (inactive). Consider `COc1ccc(Cc2nnc(NC(=O)c3ccc(OC)cc3OC)s2)cc1`, for which the max response is 31.5% (active). With `Cc1cc(NC(=O)CSc2nc3cc(Cl)ccc3c(=O)n2Cc2ccco2)no1`, the max response is 1.42% (inactive).

Take `CCOC(=O)N1CCN(c2c(NCCN3CCN(c4ccccc4F)CC3)c(=O)c2=O)CC1`: the max response was -2.33% (inactive). The same measure for `COc1ccccc1C(=O)NC(CCSC)C(=O)NNC(=O)c1csc(N2CCOCC2)n1` (centres undefined): -1.29% (inactive); for `O=S(=O)(NC1CC1)c1ccc2c3c(cccc13)CC2`: -1.96% (inactive); for `Oc1ccc(Br)cc1/C=N/Nc1ccccn1`: 41.6% (active). For the compound `CCn1c(=S)[nH]c2sc3c(c2c1=O)CCCCC3`, the max response was -1.45% (inactive). The same measure for `O=S(=O)(NCc1ccc(Cl)cc1Cl)c1cccs1`: 14.3% (active). For `O=C(NCc1ccco1)/C(=C/c1cccc([N+](=O)[O-])c1)NC(=O)c1ccco1` the value was 1.87% (inactive). For the compound `Nc1nc(SCCOc2ccccc2)n[nH]1`, the max response is 10.5% (inactive).

Turning to `CCOC(=O)c1ccccc1NC(=O)COC(=O)CCC(=O)N1CCOCC1`, the max response was -1.15% (inactive). For the compound `COc1ccccc1CNC(=O)c1ccc(SC)cc1OC`, the max response is 8.03% (inactive).

With `COc1ccc(C)cc1NC(=O)CN(C)S(=O)(=O)c1ccc2c(c1)n(C)c(=O)c(=O)n2C`, the max response is 0.886% (inactive).

Take `CC(=O)c1ccc(NC(=O)c2cc(-c3cccs3)on2)cc1`: the max response is 16.4% (active). `COc1ccc(C2C(C(C)=O)=C(O)C(=O)N2c2nccs2)cc1` (centres undefined): the max response was -3.41% (inactive). For `COC(=O)c1cc(Cl)c(NC(=O)c2ccco2)cc1OC`, the max response was 3.33% (inactive).

For the compound `O=C1CCN(CCCc2ccccc2)CCN1CCO`, the max response is -4.59% (inactive). In the case of `N#Cc1cccc(NC(=O)CN2CCCCCC2)c1`, the max response is 4.22% (inactive).

As to `COC(=O)c1ccc(Oc2nc(Nc3ccc(F)cc3)nc(N3CCCC3)n2)cc1`, the max response is 0.283% (inactive).

Take `CCOC(=O)C1=C(C)NC(=O)N(C(C)=O)C1c1ccc(Cl)cc1` (centres undefined): the max response was -4.1% (inactive). In the case of `O=c1c(-c2cccc(Cl)c2)c[nH]n1-c1ccccc1`, the max response is 69.9% (active). `CCOC(=O)c1csc(NC(=O)Nc2cccc(OC)c2)n1`: the max response is 15% (active). Regarding `O=C(Cc1ccc(S(=O)(=O)N2CCCC2)s1)NC1CCCCCC1`, the max response was 0.894% (inactive). As to `CC(CN1CCCCC1)c1ccccc1` (centres undefined), the max response was -3.13% (inactive). As to `O=C(CN1CCCCCC1)Nc1c(Cl)cc(Cl)cc1Cl`, the max response was 21.3% (active). As to `CSCCC(Nc1nc2ccccc2s1)C(=O)O` (centres undefined), the max response was -2.31% (inactive). The same measure for `CCOC(=O)c1cc2cc3ccccc3cc2oc1=O`: 21.6% (active); for `COC(=O)c1cnc(Nc2cc(C)ccc2OC)c2ccccc12`: -3.28% (inactive). The same measure for `CCC(Cc1ccccc1)NS(=O)(=O)c1ccc2c(c1)NC(=O)CS2` (centres undefined): 0.995% (inactive); for `CSc1nc(-c2ccco2)nn1C(=O)c1ccccc1Cl`: 1.46% (inactive).

With `CCOC(=O)CNC(=O)/C(=C\c1ccc(F)cc1)NC(=O)c1ccccc1`, the max response is -0.456% (inactive).

Regarding `CN(C)/C=C(/C(=O)c1ccccc1Cl)S(C)(=O)=O`, the max response is -0.829% (inactive). Take `CC1CN(S(=O)(=O)c2cccc(C(F)(F)F)c2)CN1C(=O)N1CCOCC1` (centres undefined): the max response was -5.77% (inactive). With `CCNC(=O)NC(=O)C(C)OC(=O)c1cc(S(=O)(=O)N2CCCCCC2)ccc1OC` (centres undefined), the max response was 15.1% (inactive). For `COc1ccc(/C=C(/NC(=O)c2ccc(C)cc2)c2nc3ccccc3[nH]2)cc1OC` the value was -2.64% (inactive); for `O=C(CC(NC(=O)c1ccccc1)c1ccccc1)Nc1ccc(F)c(F)c1` (centres undefined), 1.73% (inactive); for `COc1ccc(C2CC(O)(c3ccccc3)Oc3cc(C)cc(C)c32)cc1` (centres undefined), 15.7% (inactive). With `O=C(O)c1ccccc1-c1ccccc1C(=O)Nc1ccccc1Br`, the max response is -9.84% (inactive). The same measure for `Nc1[nH][nH]c(=O)c1N=Nc1ccc2c(c1)OCO2`: 37.1% (active). The same measure for `Oc1ccccc1C1=NN(c2ccccc2)C(c2ccccc2)C1` (centres undefined): 49.1% (active); for `CSc1ccc(C#N)cc1NC(=O)c1cccc(Cl)c1`: -1.93% (inactive); for `C/C(=N/NC(=O)c1cc(Cl)ccc1O)C12CC3CC(CC(C3)C1)C2`: 18.4% (inactive). As for `COCCCNC(=S)N1CCCC(c2nc3cc(C)c(C)cc3[nH]2)C1` (centres undefined), the max response is 13.5% (inactive).

With `Cc1cccc(OCC(O)CN2CCN(S(=O)(=O)c3ccc(C)cc3C)CC2)c1` (centres undefined), the max response is 6.97% (inactive). For the compound `COC(=O)c1sccc1NC(=O)COc1ccc(Cl)cc1`, the max response was 18% (active). The same measure for `O=C(O)c1cc(S(=O)(=O)N(Cc2ccccc2)c2cccc(C(F)(F)F)c2)ccc1Cl`: -2.82% (inactive); for `COC(=O)c1cccc(C(=O)N2CCC(CCC(=O)NCc3ccc(F)cc3)CC2)c1`: -0.695% (inactive); for `CC(C)C(OC(=O)c1cccs1)C(=O)NC1CCCCC1` (centres undefined): -1.99% (inactive).

As for `O=C(Nc1cccc(NC(=O)c2ccco2)c1)c1cnccn1`, the max response was 6.96% (inactive).

Consider `CC1CN(C(=O)CCC(=O)NC2CCN(Cc3ccccc3)CC2)c2ccccc2O1` (centres undefined), for which the max response is -2.34% (inactive). For `Cn1cc([N+](=O)[O-])c(C(=O)Nc2cnn(Cc3ccc(F)cc3)c2)n1` the value was 9.36% (inactive); for `CCn1nnnc1SCC(=O)Nc1ccc(N(C)C)cc1`, 25.2% (active).

Values taken from PubChem BioAssay AID2314 (National Center for Advancing Translational Sciences (NCATS), 2010).
